Drawing on PubChem BioAssay (NCI), this text covers growth for seven molecules.

Molecules are shown by their SMILES. This is part of a sample that, as a whole, favours compounds with a hit. Of some 83,000 tested, about 20% had one in any assay.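 Each cell line was grown in a 96-well plate and treated with one concentration of compound for 48 hours. Values below 10 were considered active.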 Unmarked numbers belong to inactive results. Activity calls are given as the source filed them.

What all share (test): NCI-60 one-dose screen, 48 h (100 = growth as untreated, 0 = no growth, -100 = all killed)
Conditions in all cases: 10 µM unless noted

Test [1] concerns NCI-H23 lung.
Test [2] has as its system NCI-H226 lung.
Test [3] has as its system NCI-H322M lung.
The test system of test [4] is HOP-62 NSCLC.
In test [5] the test system is NCI-H460 lung.
Test [6] relates to HOP-92 NSCLC.
For test [7], the system named is NCI-H522 lung.
For test [8], the system named is A549/ATCC NSCLC.
Test [9] concerns 786-0 renal.
In test [10] the test system is COLO 205 colon.
Test [11] deals with DU-145 prostate.
The subject of test [12] is K-562 leukemia.
For test [13], the system named is MALME-3M melanoma.
Test [14] concerns MDA-MB-231 breast.
In test [15] the test system is RXF 393 renal.
Test [16] deals with SF-268 CNS.
Test [17] concerns SF-295 CNS.
The test system of test [18] is SF-539 CNS.
Test [19] deals with UACC-257 melanoma.
Test [20] relates to M14 melanoma.

Regarding `CCn1cc(C(=O)N/N=C/c2cccc(F)c2)c(=O)c2cc(F)c(N3CCNC(C)C3)c(F)c21` (stereo not given), the growth in test [1] was 76.2%; in test [2] it was 97.1%; in test [3], 83.4%; in [4] it was 86.5%; in [5] it was -79% (active); in test [6], 51.2%. Further, the growth in [7] was -29.8% (active); in test [8], -66.6% (active); in [9], -39.7% (active); in test [10] it was 17.5%; in [11] it was -87.5% (active); in test [12] it was -52.1% (active). Further, the growth in test [13] was -67.4% (active); in test [14], -49.6% (active); in test [15], -21.6% (active); in [16] it was 39.4%; in test [17] it was 75.7%; in [18], -4.61% (active). The growth in [19] was 89%; in test [20], -7.07% (active).
`CCOC(=O)NC(=S)n1oc(=O)c2ccccc21`: the growth in [1] was 97.7%; in test [2] it was 102%; in [3], 98.8%; in test [4], 99.4%; in test [5], 101%; in test [6], 86.2%. Besides, the growth was 99.3% in [7]; 103% in test [8]; 111% in test [9]; 103% in test [10]; 106% in test [11]; 112% in test [12]. Also, the growth in [13] was 95.4%; in test [14], 96.8%; in test [15], 111%; in test [16] it was 96.1%; in test [17], 103%; in test [18], 95.6%. In addition, the growth is 105% in test [19] and 104% in test [20].
On to `CCCCCCCCCCCCCCCCCCOc1ccccc1CC(=O)NCC[N+](C)(C)C`, for which the growth in test [1] was 51.6%; in test [2], 61.6%; in test [3], 66.9%; in [4], 5.94% (active); in test [5] it was 22.5%; in [6], -5.43% (active). In addition, the growth in test [7] is 7.44% (active); in [8], 40.8%; in [9], 16.2%; in test [10], -85.2% (active); in [11] it was 44.3%; in test [12], 25.9%. In addition, the growth in test [13] is 78.8%; in test [14] it was 46.7%; in test [15], -39.7% (active); in test [16], 24.2%; in test [17] it was 52.1%; in test [18] it was 46.4%. For the same molecule, the figures for the growth in test [19] and in test [20] were 93.8% and 33.7%, respectively.
As for `Cc1nc([P+](c2ccccc2)(c2ccccc2)c2ccccc2)c(N2CCCCC2)o1`, the growth in test [1] was 17.1%; in [2], 53.9%; in test [3] it was 78.4%; in test [4], 30.3%; in [5] it was 12.7%; in test [6], 16.7%. Moreover, the growth is 28.8% in test [7]; 32.8% in [8]; 60.3% in test [9]; -45.3% (active) in [10]; 30.2% in test [11]; 15.8% in test [12]. Moreover, the growth in [13] is 53.7%; in test [14], 43.5%; in test [15], 67%; in [16], 26%; in test [17] it was 32.7%; in test [18] it was 46.6%. The growth in test [19] is 8.05% (active); in [20], 37%.
As for `CC(C)(C)OC(=O)CN1CCc2c(sc3ncnc(N4CCN(c5ccc(F)cc5)CC4)c23)C1`, the growth is 88.2% in test [1]; 73.1% in [2]; 83.6% in [3]; 93.2% in test [4]; 88.6% in test [5]; 84% in [6]. Besides, the growth was 82% in [7]; 90.3% in test [8]; 81.8% in test [9]; 86.4% in test [10]; 90.1% in [11]; 87.7% in test [12]. The growth in test [13] was 90.6%; in test [14], 75.7%; in test [15], 92.2%; in test [16], 81.9%; in test [17] it was 104%; in test [18] it was 81.6%. The results for the growth in test [19] and in test [20] were 97.7% and 98.4%, respectively.
In the case of `CCOc1ncc([N+](=O)[O-])c(OCC)n1`, the growth in test [1] was 106%; in [2], 107%; in test [3] it was 123%; in test [4] it was 104%; in test [5], 113%; in test [6], 82.2%. Moreover, the growth was 99.9% in test [7]; 98.9% in test [8]; 108% in test [9]; 112% in [10]; 123% in test [11]; 103% in test [12]. Further, the growth is 129% in test [13]; 97.1% in test [14]; 122% in test [15]; 118% in test [16]; 116% in test [17]; 102% in test [18]. For the same molecule, the growth in [19] is 102%; in [20] it was 112%.
For `CCOC(=O)c1[nH]cc2c1CCc1sc(Nc3ccccn3)nc1-2`, the growth was 66.7% in test [1]; 57.2% in [2]; 96% in test [3]; 92.3% in [4]; 85.9% in [5]; 56.3% in [6]. Besides, the growth in test [7] is 66.2%; in [8] it was 70.2%; in [9] it was 98.7%; in [10] it was 93.7%; in test [11] it was 74.4%; in test [12], 59.5%. For the same molecule, the growth in test [13] is 108%; in [14], 82.3%; in test [15] it was 86.2%; in [16], 89.4%; in test [17], 86.5%; in test [18], 101%. For the same molecule, the figures for the growth in [19] and in test [20] were 73.8% and 86.3%, respectively.
